This is one part of a sample in which hits are shown more often than they occur.
Cruzain inh noDet: blocks cruzain activity in detergent-free assay; P25779; purified cruzain, Z-FR-AMC fluorescence, no detergent; Potency, µM, most hits filed as inhibitors; 200,000 compounds, 2.3% hits; AID 1476; note: nearly all actives have a fitted effect of over 40% in size
Target sequence (P25779 123-467 limits assumed): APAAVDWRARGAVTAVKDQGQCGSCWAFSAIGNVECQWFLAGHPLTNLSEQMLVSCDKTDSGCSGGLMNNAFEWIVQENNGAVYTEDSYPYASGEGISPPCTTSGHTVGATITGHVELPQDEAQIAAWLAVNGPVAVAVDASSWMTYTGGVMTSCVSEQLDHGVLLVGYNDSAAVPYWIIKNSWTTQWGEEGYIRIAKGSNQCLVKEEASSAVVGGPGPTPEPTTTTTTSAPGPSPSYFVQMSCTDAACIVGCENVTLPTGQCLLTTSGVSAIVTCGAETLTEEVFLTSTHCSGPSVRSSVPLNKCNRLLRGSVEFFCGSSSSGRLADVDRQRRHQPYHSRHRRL
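Detergent-free condition (0.00005% Triton X-100) in acetate buffer pH 5.5 with DTT. 1.5 nM enzyme and compound were pre-mixed 15 min, then 2 uM Z-FR-AMC substrate added; reaction progress from fluorescence change between first and third reads (60 s).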
Giardia FBPA inh-1: Giardia lamblia aldolase inhibition; purified Giardia FBPA; Potency, µM (series often up to 59.6 µM), actives largely listed as inhibitors; 290,000 compounds, 0.71% hits; AID 2451; note: nearly all actives have a fitted effect of over 55% in size
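Giardia FBPA (40 nM reagent) was preincubated 10 min at RT with compound (up to 57.5 uM final), then substrate plus GAPDH/TPI/NAD/arsenate coupling system with diaphorase/resazurin was added; resorufin fluorescence (525/598 nm) was read after 20 min.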
Cruzain inh Det: cruzain (T. cruzi) inhibition with detergent; purified cruzain, Z-FR-AMC fluorescence, 0.01% Triton; Potency, µM, most hits filed as inhibitors; 200,000 compounds, 0.43% hits; note: nearly all actives have a fitted effect of over 40% in size
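Steps: dispense cruzain (1.5 nM final) in acetate buffer pH 5.5 with DTT and 0.01% Triton X-100; pin-transfer compounds; incubate 15 min RT; add Z-FR-AMC (2 uM final); read fluorescence every 30 s, using the 60 s intensity change.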
Giardia growth: blocks growth of Giardia lamblia trophozoites | shares compounds with Giardia FBPA inh-1 | Giardia lamblia trophozoite growth inhibition | Potency, µM (doses to about 57.5 µM), most hits filed as inhibitors | 1,500 compounds, 5% hits;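 note: trophozoites exposed to compound for 48 h at 37 °C; nearly all actives have a fitted effect of over 70% in size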
Mammalian tox: mammalian cytotoxicity of Giardia aldolase inhibitor hits. shares compounds with Giardia FBPA inh-1. Potency, µM (highest dose often 57.5 µM), most hits filed as inhibitors. mammalian cell viability counter-screen, qHTS. AID 2786. 1,500 compounds, 4% hits;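 note: Chinese hamster ovary cells used as mammalian cytotoxicity surrogate; viability measured as cellular ATP by luminescence; compound exposure lasted 48 h before reading; nearly all actives have a fitted effect of over 60% in size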
Giardia FBPA inh-2: confirmation of Giardia fructose-bisphosphate aldolase inhibitors | shares compounds with Giardia FBPA inh-1 | purified Giardia aldolase enzyme activity, qHTS | Potency, µM (series often up to 57.5 µM), most hits filed as inhibitors | 1,500 compounds, 5% hits; note: nearly all actives have a fitted effect of over 45% in size
Rabbit aldolase: selectivity test for Giardia aldolase inhibitors: rabbit aldolase. shares compounds with Giardia FBPA inh-1. Rabbit muscle FBPA enzyme inhibition, selectivity counter-screen. Potency, µM (top dose mostly 57.5 µM), usual class: inhibitors. 1,500 compounds, 4% hits; note: nearly all actives have a fitted effect of over 60% in size
Target sequence (P00883 whole entry, looked up): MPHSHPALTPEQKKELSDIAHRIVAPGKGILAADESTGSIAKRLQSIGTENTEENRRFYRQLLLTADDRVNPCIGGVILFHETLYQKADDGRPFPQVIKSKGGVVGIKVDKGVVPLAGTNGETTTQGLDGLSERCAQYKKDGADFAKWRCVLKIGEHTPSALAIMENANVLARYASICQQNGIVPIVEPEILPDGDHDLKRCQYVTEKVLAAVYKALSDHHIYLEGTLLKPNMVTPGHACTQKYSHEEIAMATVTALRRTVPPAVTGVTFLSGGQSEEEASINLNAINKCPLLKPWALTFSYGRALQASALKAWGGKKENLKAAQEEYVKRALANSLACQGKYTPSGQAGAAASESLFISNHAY
GAPDH coupling: GAPDH inhibition flagged for Giardia aldolase hits; GAPDH coupling enzyme counterscreen, biochemical, qHTS; AID 2795; Potency, µM (series often up to 57.5 µM), actives largely listed as inhibitors; 1,500 compounds, 6% hits; shares compounds with Giardia FBPA inh-1; note: nearly all actives have a fitted effect of over 55% in size
Large screens that a line does not name were inactive (follow-up assays come after a bar, where shown); [ ] = dose if it differs, or a comment. Calls come from the whole dose curve; as a rule, active = well fitted curve in the direction sought with a large enough effect; inconclusive = small, poorly fitted or top-dose-only effect, or another doubt; inactive = no such curve, though single readings can be large; an effect the other way counts as inactive or inconclusive.

CCN(CC)c1ccc(N=Nc2ncn[nH]2)cc1	Giardia FBPA inh-1 3.5µM (no result: Cruzain inh noDet, Cruzain inh Det) | Giardia growth inconclusive | Mammalian tox 32µM | Giardia FBPA inh-2 inactive | Rabbit aldolase inactive | GAPDH coupling inactive
Cc1cccc(NC(=O)CN2C(=O)N/C(=C\c3cccn3-c3cccc(C(=O)O)c3)C2=O)c1	none (no result: Cruzain inh noDet, Cruzain inh Det)
Cc1ccccc1C	none (no result: Giardia FBPA inh-1)
Cc1c(C(=O)Nc2ccc(F)cc2F)oc2ccc3c(c12)C(=O)CC(C)(C)O3	none (no result: Giardia FBPA inh-1)
O=C(CC1Sc2ccccc2NC1=O)Nc1cccc(C(F)(F)F)c1 (stereo not drawn)	none (no result: Giardia FBPA inh-1)
C[C@H]1Cc2c(COc3ccccc3)nc3c(c2CO1)CN(S(=O)(=O)c1ccc(Cl)c2nonc12)CC3	none (no result: Cruzain inh noDet, Cruzain inh Det)
CN(C)CN1CSC(=S)N(CN(C)C)C1	none (no result: Giardia FBPA inh-1)
N#Cc1cc2c(=O)n3ccccc3nc2n(CCN2CCOCC2)c1=O	none
CCOC(=O)CSc1ncnc2c1sc1nc(N3CCOCC3)c3c(c12)CCCC3	none
c1ccc(-c2ccc(CN3C[C@@H]4C(c5ccccc5)C5(c6cccnc6)CC4(C5)[C@H]3c3ccccc3)cc2)cc1 (stereo partly drawn)	none
COc1ccc(C2C=C3CNS(=O)(=O)C3CC2OC(=O)c2cccc(C)c2)cc1 (stereo not drawn)	none (no result: Cruzain inh noDet, Cruzain inh Det)
Cc1nn2c(=S)[nH]nc2[nH]c1=O	Giardia FBPA inh-1 11µM (no result: Cruzain inh noDet, Cruzain inh Det) | Giardia growth inactive[10.4 µM] | Mammalian tox inactive | Giardia FBPA inh-2 inactive | Rabbit aldolase inactive | GAPDH coupling inactive
COC(=O)c1cccc(-n2nnnc2SCC(=O)Nc2nc3c(s2)CCCC3)c1	Cruzain inh noDet inconclusive
CCOCc1[nH]c(=S)[nH]c(=O)c1Cc1ccc(OC(C)C)cc1	none (no result: Cruzain inh noDet, Cruzain inh Det)
Cc1nnc(N/N=C/c2ccc(-c3ccc(Br)cc3)o2)n1N	Giardia FBPA inh-1 16µM (no result: Cruzain inh noDet, Cruzain inh Det) | Giardia growth inactive | Mammalian tox inactive | Giardia FBPA inh-2 inconclusive | Rabbit aldolase inconclusive | GAPDH coupling inactive
O=C(c1ccccc1)N1CCn2c(nc3ccccc32)C1	none
COC(=O)NC(c1ccccc1)C(C(=O)OC)C(=O)OC (stereo not drawn)	none (no result: Cruzain inh noDet, Cruzain inh Det)
C=C1CCC[C@]2(C)C[C@H]3OC(=O)C(CNCCN(CC)CC)[C@H]3CC12 (stereo partly drawn)	Giardia FBPA inh-1 16µM (no result: Cruzain inh noDet, Cruzain inh Det) | Giardia growth inconclusive | Mammalian tox inactive | Giardia FBPA inh-2 inactive | Rabbit aldolase inactive | GAPDH coupling inactive
O=C1CCCc2c1sc1nc3n(c(=O)c21)CCCCC3	none
O=C(CSc1oc(-c2ccccc2)nc1S(=O)(=O)c1ccccc1)c1ccccc1	Cruzain inh noDet inconclusive (no result: Giardia FBPA inh-1)
CN(Cc1cccc2ccccc12)Cc1cccc2ccccc12	none (no result: Giardia FBPA inh-1)
COC(=O)[C@@H](NC(=O)N1CCc2nc(COc3ccccc3)c3c(c2C1)CO[C@@H](C)C3)C(C)C	none (no result: Cruzain inh noDet, Cruzain inh Det)
COc1ccc(Cn2c(C(=O)O)c(CNCc3ccc(C)o3)c3ccc(OC)cc32)cc1	none (no result: Giardia FBPA inh-1)
CN1C/C(=C/c2ccc(B(O)O)cc2)C(=O)/C(=C/c2ccc(B(O)O)cc2)C1	none (no result: Cruzain inh noDet, Cruzain inh Det)
COc1ccc(N2CCN(C(=O)CSc3nnc(C)c(=O)[nH]3)CC2)cc1	Giardia FBPA inh-1 13µM | Giardia growth inactive | Mammalian tox inactive | Giardia FBPA inh-2 inactive | Rabbit aldolase inactive | GAPDH coupling inactive
COc1ccccc1NC(=S)N(Cc1ccc(C)cc1)Cc1ccccn1	Giardia FBPA inh-1 18µM (no result: Cruzain inh noDet, Cruzain inh Det) | Giardia growth inactive | Mammalian tox inactive | Giardia FBPA inh-2 inactive | Rabbit aldolase inactive | GAPDH coupling inactive
CC(NC(=O)NNC(N)=S)(C(F)(F)F)C(F)(F)F	Giardia FBPA inh-1 18µM (no result: Cruzain inh noDet, Cruzain inh Det) | Giardia growth inactive | Mammalian tox inactive | Giardia FBPA inh-2 inactive | Rabbit aldolase inactive | GAPDH coupling inactive
Cc1ccc(Nc2nc(C)nc(N)c2S(=O)(=O)c2ccccc2)cc1	none (no result: Giardia FBPA inh-1)
CCOc1ccccc1NC(=O)CC1Nc2ccccc2NC1=O (stereo not drawn)	Cruzain inh noDet inconclusive
O=[N+]([O-])c1cc(CN2CCN(c3cccc(C(F)(F)F)c3)CC2)c2cccnc2c1O	Giardia FBPA inh-1 16µM (no result: Cruzain inh noDet, Cruzain inh Det) | Giardia growth inactive | Mammalian tox inactive | Giardia FBPA inh-2 inactive | Rabbit aldolase inactive | GAPDH coupling inactive
NNC(=O)c1ccc[n+](CCc2ccccc2)c1	none (no result: Giardia FBPA inh-1)
CN(C)C(=S)NC(=O)c1cccc(Cl)c1	Giardia FBPA inh-1 16µM (no result: Cruzain inh noDet, Cruzain inh Det) | Giardia growth 7.1µM | Mammalian tox inactive | Giardia FBPA inh-2 inactive | Rabbit aldolase inactive | GAPDH coupling inactive
Cc1oc(=O)c(NC(=O)c2ccccc2)cc1C(N)=O	none (no result: Cruzain inh noDet, Cruzain inh Det)
COc1c(O)cc2c(c1O)C1OC(CO)C(O)[C@H](O)[C@H]1OC2=O (stereo partly drawn)	none
O=c1cc(-c2ccc(O)cc2)oc2c(O)c(O)c(O)c(O)c12	Giardia FBPA inh-1 6.3µM (no result: Cruzain inh noDet, Cruzain inh Det) | Giardia growth inactive | Mammalian tox inactive | Giardia FBPA inh-2 21µM | Rabbit aldolase 18µM | GAPDH coupling inconclusive
Cc1cc(N2CCN(C)CC2)nc2ccc(NC(=O)Nc3ccccc3Cl)cc12	none (no result: Giardia FBPA inh-1)
Oc1ccc(-c2cn3c(n2)SCC3)cc1O	Giardia FBPA inh-1 18µM | Giardia growth inactive[10.4 µM] | Mammalian tox inactive | Giardia FBPA inh-2 inconclusive | Rabbit aldolase inconclusive | GAPDH coupling inactive
COc1ccc(C(=O)N/N=C/c2sc3ccccc3c2O)cc1	none
Oc1ccccc1CNc1cccc2cccnc12	Giardia FBPA inh-1 6.3µM (no result: Cruzain inh noDet, Cruzain inh Det) | Giardia growth inactive | Mammalian tox inactive | Giardia FBPA inh-2 inactive | Rabbit aldolase inactive | GAPDH coupling inactive
Clc1ccc(/C=C\c2nc(Cl)c(-c3ccc(Cl)cc3)c(Cl)n2)cc1	none (no result: Giardia FBPA inh-1)

Bioassay records (PubChem BioAssay)
